Test [1] has as its target High affinity nerve growth factor receptor (Homo sapiens) (UniProt P04629). The conditions noted are these: at 1 µM.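 Note: each value is the mean percent inhibition of TRKA.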
Test [2] addresses BDNF/NT-3 growth factors receptor (Homo sapiens) (UniProt Q16620). The settings on record: at 0.1 µM.
Test [3] shares this target. The settings on record: at 1 µM.
The target in test [4] is NT-3 growth factor receptor (Homo sapiens) (UniProt Q16288). The conditions noted are these: at 0.1 µM.
NT-3 growth factor receptor (Homo sapiens), sequence (Q16288 32-839 limits assumed): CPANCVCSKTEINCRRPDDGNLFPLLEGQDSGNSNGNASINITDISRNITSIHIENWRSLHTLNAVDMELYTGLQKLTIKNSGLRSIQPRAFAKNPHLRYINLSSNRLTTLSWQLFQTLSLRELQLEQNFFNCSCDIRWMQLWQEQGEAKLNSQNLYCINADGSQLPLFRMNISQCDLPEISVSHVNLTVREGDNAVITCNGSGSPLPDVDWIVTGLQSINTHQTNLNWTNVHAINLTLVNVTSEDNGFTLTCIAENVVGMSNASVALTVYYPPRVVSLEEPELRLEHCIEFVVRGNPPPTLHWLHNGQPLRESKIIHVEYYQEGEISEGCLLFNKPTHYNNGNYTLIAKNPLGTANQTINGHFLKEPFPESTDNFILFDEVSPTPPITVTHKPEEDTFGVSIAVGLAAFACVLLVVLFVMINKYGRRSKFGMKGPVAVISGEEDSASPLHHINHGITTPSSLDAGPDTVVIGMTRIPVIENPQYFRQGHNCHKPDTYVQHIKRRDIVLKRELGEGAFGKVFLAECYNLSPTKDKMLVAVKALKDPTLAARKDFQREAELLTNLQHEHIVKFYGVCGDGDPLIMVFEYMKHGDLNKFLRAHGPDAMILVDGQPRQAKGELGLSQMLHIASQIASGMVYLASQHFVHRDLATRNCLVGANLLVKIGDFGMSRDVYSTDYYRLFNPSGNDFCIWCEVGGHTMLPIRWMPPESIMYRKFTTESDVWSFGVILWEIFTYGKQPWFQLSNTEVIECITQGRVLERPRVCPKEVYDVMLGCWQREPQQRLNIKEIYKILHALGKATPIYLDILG
For test [5] the target is unchanged. The settings on record: at 1 µM.
Test [6] addresses T1, Tyrosine-protein kinase TXK (Homo sapiens) (UniProt P42681).
T1 sequence (whole entry): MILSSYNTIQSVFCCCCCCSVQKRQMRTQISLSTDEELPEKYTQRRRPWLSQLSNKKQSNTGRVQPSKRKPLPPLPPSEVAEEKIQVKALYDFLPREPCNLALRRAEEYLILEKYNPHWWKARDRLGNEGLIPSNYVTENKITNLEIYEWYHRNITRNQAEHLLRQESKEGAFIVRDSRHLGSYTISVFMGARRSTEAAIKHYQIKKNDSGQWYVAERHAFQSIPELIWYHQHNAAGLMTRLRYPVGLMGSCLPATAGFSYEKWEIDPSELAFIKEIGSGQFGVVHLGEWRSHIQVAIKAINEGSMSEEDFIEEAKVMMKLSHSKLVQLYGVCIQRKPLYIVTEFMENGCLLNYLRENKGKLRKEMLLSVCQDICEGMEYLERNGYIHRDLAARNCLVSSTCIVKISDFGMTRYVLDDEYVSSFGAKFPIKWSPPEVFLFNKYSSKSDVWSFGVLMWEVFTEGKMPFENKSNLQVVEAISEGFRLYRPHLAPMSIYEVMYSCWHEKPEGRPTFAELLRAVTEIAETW
The conditions noted are these: at 0.1 µM.

Test [7] has as its target T1, Tyrosine-protein kinase TXK (Homo sapiens). The settings on record: at 1 µM.
For test [8], the target named is Non-receptor tyrosine-protein kinase TYK2 (Homo sapiens) (UniProt P29597). The settings on record: at 0.1 µM.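 Note: each value is a mean of the inhibition readings.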
Non-receptor tyrosine-protein kinase TYK2 (Homo sapiens), sequence (P29597 whole entry): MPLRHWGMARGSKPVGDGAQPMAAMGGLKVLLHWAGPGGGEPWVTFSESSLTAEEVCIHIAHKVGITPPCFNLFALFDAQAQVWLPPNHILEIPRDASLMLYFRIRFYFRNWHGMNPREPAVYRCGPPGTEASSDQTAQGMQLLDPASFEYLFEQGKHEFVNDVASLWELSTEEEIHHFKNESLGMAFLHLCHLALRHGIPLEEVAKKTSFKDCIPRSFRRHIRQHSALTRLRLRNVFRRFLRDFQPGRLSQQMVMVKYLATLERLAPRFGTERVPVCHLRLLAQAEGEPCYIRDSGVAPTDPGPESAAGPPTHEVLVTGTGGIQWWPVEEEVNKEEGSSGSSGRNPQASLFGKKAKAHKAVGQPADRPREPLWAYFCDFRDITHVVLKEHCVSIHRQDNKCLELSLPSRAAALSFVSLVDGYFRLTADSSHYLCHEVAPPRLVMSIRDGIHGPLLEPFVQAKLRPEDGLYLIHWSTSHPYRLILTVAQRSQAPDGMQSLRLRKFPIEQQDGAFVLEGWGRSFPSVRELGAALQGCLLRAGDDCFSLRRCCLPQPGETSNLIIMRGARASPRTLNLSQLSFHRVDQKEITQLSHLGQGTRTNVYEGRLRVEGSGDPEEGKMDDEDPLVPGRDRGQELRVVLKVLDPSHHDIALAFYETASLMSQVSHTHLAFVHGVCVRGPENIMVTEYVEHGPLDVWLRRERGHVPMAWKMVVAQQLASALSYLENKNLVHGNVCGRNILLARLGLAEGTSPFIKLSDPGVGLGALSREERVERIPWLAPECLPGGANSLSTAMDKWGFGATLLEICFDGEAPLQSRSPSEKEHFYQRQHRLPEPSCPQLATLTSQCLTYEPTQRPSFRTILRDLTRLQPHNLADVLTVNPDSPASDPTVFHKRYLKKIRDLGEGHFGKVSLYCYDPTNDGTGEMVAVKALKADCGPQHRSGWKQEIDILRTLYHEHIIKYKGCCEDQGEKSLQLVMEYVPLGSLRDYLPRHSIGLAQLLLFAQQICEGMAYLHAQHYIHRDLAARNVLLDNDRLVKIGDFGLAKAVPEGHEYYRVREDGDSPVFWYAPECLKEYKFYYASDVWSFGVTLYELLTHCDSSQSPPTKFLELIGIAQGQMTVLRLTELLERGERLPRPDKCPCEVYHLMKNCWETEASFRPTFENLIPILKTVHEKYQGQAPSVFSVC
The target of test [9] is T2, Dual specificity protein kinase TTK (Homo sapiens) (UniProt P33981).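 Note: reported figures are mean TTK inhibition at 1 µM.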
T2 sequence (whole entry): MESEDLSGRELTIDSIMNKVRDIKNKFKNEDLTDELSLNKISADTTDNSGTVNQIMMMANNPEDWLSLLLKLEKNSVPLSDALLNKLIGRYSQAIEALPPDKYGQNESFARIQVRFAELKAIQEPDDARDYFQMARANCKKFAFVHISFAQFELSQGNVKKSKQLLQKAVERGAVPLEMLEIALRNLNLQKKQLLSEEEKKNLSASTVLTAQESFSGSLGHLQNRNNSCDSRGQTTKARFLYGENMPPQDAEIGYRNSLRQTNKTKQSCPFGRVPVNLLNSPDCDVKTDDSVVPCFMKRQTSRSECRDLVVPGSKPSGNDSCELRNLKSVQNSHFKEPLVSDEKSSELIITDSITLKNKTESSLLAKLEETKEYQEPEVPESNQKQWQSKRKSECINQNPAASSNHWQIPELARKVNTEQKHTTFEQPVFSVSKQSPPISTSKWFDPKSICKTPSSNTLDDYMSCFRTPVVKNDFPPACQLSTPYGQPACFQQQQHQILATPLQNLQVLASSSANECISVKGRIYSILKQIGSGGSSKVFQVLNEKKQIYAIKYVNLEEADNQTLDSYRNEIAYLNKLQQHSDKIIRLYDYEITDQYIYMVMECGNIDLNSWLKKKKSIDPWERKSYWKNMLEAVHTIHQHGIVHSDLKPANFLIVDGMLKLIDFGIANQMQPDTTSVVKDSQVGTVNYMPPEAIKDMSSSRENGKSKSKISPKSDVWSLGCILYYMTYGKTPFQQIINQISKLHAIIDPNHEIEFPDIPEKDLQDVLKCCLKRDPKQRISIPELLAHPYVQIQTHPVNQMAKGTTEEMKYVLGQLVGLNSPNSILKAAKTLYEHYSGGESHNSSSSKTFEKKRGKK
The conditions noted are these: at 1 µM.

The target of test [10] is T3, Aurora kinase A (Homo sapiens) (UniProt O14965).
T3 sequence (whole entry): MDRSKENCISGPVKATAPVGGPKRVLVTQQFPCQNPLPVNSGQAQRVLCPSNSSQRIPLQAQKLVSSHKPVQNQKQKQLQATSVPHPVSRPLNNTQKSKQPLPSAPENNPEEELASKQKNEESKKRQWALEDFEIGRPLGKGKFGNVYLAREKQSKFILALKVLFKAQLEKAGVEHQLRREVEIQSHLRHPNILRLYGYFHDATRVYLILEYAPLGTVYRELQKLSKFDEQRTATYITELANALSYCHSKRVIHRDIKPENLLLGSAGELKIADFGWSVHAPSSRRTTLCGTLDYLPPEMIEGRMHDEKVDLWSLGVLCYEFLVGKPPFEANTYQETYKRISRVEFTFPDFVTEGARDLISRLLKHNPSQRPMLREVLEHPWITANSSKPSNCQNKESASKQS
The settings on record: at 0.1 µM.

Test [11] has as its target T3, Aurora kinase A (Homo sapiens). The settings on record: at 1 µM.
Test [12] has as its target Aurora kinase B (Homo sapiens) (UniProt Q96GD4). The settings on record: at 0.1 µM.
For test [13] the target is unchanged. The conditions noted are these: at 1 µM.
Test [14] deals with T4, Aurora kinase C (Homo sapiens) (UniProt Q9UQB9).
T4 sequence (whole entry): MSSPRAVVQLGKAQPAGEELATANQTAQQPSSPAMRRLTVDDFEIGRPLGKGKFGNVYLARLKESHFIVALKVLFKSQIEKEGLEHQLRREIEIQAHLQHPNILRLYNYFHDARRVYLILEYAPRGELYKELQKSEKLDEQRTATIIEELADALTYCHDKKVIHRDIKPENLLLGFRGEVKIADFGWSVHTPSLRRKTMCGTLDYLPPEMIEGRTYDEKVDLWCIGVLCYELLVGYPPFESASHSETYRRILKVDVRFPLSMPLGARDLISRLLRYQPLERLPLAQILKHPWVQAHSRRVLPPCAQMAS
The conditions noted are these: at 0.1 µM.

The target of test [15] is T4, Aurora kinase C (Homo sapiens). The settings on record: at 1 µM.
The target of test [16] is Serine/threonine-protein kinase 10 (Homo sapiens) (UniProt O94804). The conditions noted are these: at 0.1 µM.
Serine/threonine-protein kinase 10 (Homo sapiens), sequence (O94804 whole entry, looked up): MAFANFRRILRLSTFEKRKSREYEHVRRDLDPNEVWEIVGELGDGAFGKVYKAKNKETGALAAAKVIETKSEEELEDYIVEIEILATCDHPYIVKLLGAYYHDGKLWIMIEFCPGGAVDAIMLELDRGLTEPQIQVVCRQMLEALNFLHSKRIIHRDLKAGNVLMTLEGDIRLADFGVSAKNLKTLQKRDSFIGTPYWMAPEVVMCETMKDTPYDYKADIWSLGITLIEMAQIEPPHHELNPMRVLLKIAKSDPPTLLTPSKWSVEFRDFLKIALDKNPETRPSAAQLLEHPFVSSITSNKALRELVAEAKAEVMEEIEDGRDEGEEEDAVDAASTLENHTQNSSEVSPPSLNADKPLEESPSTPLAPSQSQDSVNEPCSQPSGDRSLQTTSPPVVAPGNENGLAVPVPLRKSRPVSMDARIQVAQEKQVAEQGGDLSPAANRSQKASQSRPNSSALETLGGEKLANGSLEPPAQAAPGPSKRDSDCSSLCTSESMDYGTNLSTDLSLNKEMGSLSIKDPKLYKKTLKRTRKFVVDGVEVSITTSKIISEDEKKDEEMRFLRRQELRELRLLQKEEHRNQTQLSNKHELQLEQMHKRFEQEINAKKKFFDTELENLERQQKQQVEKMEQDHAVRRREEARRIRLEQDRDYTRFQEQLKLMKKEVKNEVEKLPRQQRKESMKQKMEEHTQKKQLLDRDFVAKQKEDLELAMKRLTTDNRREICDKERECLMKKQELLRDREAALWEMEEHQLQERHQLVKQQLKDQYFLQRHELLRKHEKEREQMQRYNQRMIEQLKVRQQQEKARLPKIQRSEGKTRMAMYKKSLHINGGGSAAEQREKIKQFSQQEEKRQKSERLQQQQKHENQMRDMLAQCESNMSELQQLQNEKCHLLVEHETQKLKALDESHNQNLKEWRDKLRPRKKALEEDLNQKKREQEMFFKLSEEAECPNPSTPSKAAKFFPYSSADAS
Test [17] shares this target. The settings on record: at 1 µM.
For test [18], the target named is T5, Mitogen-activated protein kinase kinase kinase kinase 2 (Homo sapiens) (UniProt Q12851).
T5 sequence (whole entry): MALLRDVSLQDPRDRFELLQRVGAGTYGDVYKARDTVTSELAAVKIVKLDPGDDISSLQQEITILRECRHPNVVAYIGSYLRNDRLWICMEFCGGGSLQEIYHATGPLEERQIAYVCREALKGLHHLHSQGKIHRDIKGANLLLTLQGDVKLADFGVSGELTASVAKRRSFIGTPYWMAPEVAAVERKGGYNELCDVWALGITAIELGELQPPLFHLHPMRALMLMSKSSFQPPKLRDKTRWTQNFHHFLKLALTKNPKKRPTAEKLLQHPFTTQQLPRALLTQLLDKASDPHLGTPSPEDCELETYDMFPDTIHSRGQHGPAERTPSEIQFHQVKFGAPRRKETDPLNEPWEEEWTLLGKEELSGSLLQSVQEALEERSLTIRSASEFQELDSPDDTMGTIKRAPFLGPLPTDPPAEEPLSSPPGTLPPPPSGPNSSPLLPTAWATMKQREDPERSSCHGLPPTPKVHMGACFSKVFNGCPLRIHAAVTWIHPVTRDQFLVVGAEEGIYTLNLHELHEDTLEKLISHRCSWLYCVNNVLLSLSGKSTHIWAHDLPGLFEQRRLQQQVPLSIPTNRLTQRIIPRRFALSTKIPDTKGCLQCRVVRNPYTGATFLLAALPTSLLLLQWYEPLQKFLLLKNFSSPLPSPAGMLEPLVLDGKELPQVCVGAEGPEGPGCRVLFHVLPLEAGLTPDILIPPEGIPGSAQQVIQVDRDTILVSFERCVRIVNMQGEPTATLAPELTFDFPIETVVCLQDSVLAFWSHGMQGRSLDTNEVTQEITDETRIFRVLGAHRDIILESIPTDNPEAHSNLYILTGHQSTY
The settings on record: at 0.1 µM.

Test [19] has as its target T5, Mitogen-activated protein kinase kinase kinase kinase 2 (Homo sapiens). The conditions noted are these: at 1 µM.
Test [20] deals with Mitogen-activated protein kinase kinase kinase kinase 4 (Homo sapiens) (UniProt O95819). The settings on record: at 0.1 µM.

Structures are written as SMILES. “And” between values parts separate entries of the source, which are not always exact repeats. Identical values can stand only once.

Aurora kinase B (Homo sapiens), sequence (Q96GD4 whole entry): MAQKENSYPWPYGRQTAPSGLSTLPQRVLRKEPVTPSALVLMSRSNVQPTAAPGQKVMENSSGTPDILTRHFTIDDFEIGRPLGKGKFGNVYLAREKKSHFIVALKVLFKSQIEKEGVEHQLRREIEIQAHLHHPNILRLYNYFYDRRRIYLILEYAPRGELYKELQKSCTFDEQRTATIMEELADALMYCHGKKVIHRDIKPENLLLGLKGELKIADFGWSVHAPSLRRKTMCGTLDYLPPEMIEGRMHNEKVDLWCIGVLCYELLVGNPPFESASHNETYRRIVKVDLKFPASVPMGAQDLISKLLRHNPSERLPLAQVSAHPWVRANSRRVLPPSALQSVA
BDNF/NT-3 growth factors receptor (Homo sapiens), sequence (Q16620 32-822 limits assumed): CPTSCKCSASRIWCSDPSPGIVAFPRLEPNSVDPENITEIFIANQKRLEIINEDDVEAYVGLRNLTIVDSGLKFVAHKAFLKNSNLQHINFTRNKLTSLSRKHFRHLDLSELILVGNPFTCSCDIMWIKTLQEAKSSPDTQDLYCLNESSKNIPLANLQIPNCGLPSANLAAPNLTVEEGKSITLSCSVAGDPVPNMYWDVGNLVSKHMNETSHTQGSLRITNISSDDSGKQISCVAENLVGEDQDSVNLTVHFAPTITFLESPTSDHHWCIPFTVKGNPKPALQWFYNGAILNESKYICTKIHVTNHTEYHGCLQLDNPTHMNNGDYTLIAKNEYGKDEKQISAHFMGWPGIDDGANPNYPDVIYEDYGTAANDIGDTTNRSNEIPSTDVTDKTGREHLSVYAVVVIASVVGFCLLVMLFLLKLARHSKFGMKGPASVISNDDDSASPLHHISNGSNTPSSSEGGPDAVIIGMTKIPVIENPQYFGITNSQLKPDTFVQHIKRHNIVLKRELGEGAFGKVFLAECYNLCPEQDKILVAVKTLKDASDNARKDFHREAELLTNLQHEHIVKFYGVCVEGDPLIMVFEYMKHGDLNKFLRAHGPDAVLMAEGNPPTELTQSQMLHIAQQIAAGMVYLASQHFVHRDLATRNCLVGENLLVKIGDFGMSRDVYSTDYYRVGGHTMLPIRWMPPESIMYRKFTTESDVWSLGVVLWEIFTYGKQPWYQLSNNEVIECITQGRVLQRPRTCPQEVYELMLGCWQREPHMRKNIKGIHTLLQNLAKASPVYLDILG
High affinity nerve growth factor receptor (Homo sapiens), sequence (P04629 33-796 limits assumed): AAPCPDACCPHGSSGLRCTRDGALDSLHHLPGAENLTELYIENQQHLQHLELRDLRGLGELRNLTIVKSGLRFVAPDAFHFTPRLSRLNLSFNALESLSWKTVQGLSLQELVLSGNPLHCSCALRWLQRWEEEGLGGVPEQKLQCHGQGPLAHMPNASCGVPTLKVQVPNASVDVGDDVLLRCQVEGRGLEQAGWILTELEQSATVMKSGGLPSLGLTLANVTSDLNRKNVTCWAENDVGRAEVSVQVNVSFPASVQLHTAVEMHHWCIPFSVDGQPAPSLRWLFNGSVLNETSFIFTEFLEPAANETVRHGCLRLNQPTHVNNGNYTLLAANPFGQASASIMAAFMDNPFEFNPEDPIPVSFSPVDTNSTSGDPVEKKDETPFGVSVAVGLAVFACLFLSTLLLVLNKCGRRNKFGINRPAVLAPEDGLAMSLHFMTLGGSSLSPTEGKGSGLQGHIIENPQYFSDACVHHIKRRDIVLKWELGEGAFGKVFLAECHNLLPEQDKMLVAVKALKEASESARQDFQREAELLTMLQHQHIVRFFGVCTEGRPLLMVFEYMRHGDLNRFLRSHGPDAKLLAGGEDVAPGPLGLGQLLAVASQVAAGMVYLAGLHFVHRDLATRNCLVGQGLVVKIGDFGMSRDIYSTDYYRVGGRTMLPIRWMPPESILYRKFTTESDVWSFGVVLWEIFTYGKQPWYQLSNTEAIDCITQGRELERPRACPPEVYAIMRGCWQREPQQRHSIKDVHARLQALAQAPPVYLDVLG

With `Nc1nonc1-c1nc2cnccc2n1C1CC1`, the inhibition in [1] is 0.83% and 3.35%; in test [2], 1.21% and 3.09%; in [3] it was 3.17% and -0.36%; in test [4] it was 2.17% and 1.89%; in test [5], 3.84% and 1.11%; in test [6] it was 4.13% and -0.96%. Moreover, the inhibition in test [7] was 5.76% and -3.04%; in test [8], -4.88% and 0.09%; in test [9] it was 5.15% and -6.34%; in test [10], 3.77% and -2.63%; in [11], 10.7% and -0.07%; in [12] it was 5.82% and -0.78%. In addition, the inhibition was 11.3% and 1.86% in test [13]; 4.22% and -3.73% in test [14]; 11.6% and -0.49% in test [15]; 7.02% and 3.14% in test [16]; 15.1% and 14.1% in [17]; 3.53% and 3.38% in test [18]. Besides, the inhibition in test [19] is 14.3% and 12.8%; in test [20] it was 11.1% and 7.77%.
Consider `COc1cc2c(cc1Nc1nc(Nc3cccc(F)c3C(N)=O)c3cc[nH]c3n1)N(C(=O)CN1CCN(C(C)C)CC1)CC2`, for which the inhibition was 0.01% in test [1]; -0.13% in test [2]; 0.84% in test [3]; -1.97% in test [4]; -0.99% in test [5]; 7.39% in [6]. Also, the inhibition is 3.01% in [7]; 0.12% in test [8]; 47.7% in test [9]; 0.69% in test [10]; 0.34% in test [11]; 1.62% in test [12]. In addition, the inhibition was 2.41% in [13]; -0.27% in test [14]; 3.25% in test [15]; 2.03% in test [16]; 5.12% in test [17]; 1.69% in test [18]. The inhibition in test [19] is 11.3%; in test [20] it was 0.45%.
Turning to `Nc1nccc(-c2c(-c3ccc(F)cc3)ncn2C2CCNCC2)n1`, the inhibition was -2.46% and 2.61% in test [1]; -1.2% and 0.85% in [2]; -0.92% and 0.76% in test [3]; -2.82% and 1.09% in [4]; -1.78% and 1.96% in test [5]; -1.02% and 1.02% in test [6]. The inhibition was -0.81% and 3.65% in test [7]; 0.9% and -0.21% in test [8]; -1.76% and -0.14% in test [9]; -4.27% and 0.74% in test [10]; 2.76% and 3.22% in test [11]; -5.29% and 2.13% in test [12]. Moreover, the inhibition was -0.57% and 3.55% in test [13]; -7.14% and -0.01% in [14]; -5.53% and -3.08% in [15]; -0.78% and 0.07% in [16]; 4.14% and -0.32% in test [17]; -0.37% and 2% in test [18]. Further, the inhibition in test [19] is 4.6% and 3.83%; in test [20], -1.38% and 3.46%.
On to `CN(c1ccc(NC(=O)NCCN2CCOCC2)cc1)c1ccnc(Nc2ccc(CS(C)(=O)=O)cc2)n1`, for which the inhibition in test [1] was 5.98%; in test [2], 3.15%; in test [3] it was 8%; in [4], 1.78%; in test [5] it was 11.3%; in test [6], 16.9%. In addition, the inhibition is 57.7% in [7]; -6.06% in test [8]; 7.72% in test [9]; 24.5% in test [10]; 93.9% in test [11]; 29.7% in test [12]. For the same compound, the inhibition was 76.9% in test [13]; 43.8% in test [14]; 104% in test [15]; 11.9% in test [16]; 34.2% in test [17]; 0.62% in test [18]. In addition, the inhibition in test [19] amounted to 3.53%; in [20], 4.19%.
Regarding `COC(=O)Nc1nc2cc(Oc3ccc(NC(=O)Nc4ccccc4)cc3)ccc2[nH]1`, the inhibition is 0.28% in test [1]; 1.72% in [2]; 3.06% in test [3]; 4.04% in test [4]; 7.05% in test [5]; 1.84% in test [6]. For the same compound, the inhibition in test [7] is 1.98%; in test [8] it was -2.96%; in test [9] it was 4.66%; in [10], 2.47%; in [11], 3.53%; in test [12], 11.9%. Also, the inhibition in test [13] was determined as 24.9%; in test [14] it was 28.9%; in test [15] it was 42.6%; in test [16], 9.63%; in [17] it was 14.7%; in test [18], 1.5%. Also, the inhibition came out at 0.87% in test [19] and 3.39% in test [20].

(Values after ChEMBL document CHEMBL1961873, “Compounds: GSK PKIS; Assays: Nanosyn kinase panel” (2012).)
